In PubChem BioAssay AID1851 (National Center for Advancing Translational Sciences (NCATS), 2009):
“And” between values parts separate entries of the source, which are not always exact repeats. Equal values may be shown once. About 5,700 (36%) of roughly 16,000 compounds were called active. Another 24% or so got no clear call; they are omitted. The list shows a part of the results. A number with no mark means an inactive call. Calls come from the whole dose curve; as a rule, active = well fitted curve in the direction sought with a large enough effect; inconclusive = small, poorly fitted or top-dose-only effect, or effect the other way; inactive = no such curve, though single readings can be large or run the other way.

Each compound was assayed against Cytochrome P450 1A2 (Homo sapiens) (UniProt P05177) (assay: Cytochrome panel assay with activity outcomes). Details: recombinant CYP, pro-luciferin dealkylation, luminescence, p450-cyp1a2; series mostly up to 57.1 µM; activity, negative = inhibition: at the top concentration.
Sequence of Cytochrome P450 1A2 (Homo sapiens) (P05177 whole entry, looked up): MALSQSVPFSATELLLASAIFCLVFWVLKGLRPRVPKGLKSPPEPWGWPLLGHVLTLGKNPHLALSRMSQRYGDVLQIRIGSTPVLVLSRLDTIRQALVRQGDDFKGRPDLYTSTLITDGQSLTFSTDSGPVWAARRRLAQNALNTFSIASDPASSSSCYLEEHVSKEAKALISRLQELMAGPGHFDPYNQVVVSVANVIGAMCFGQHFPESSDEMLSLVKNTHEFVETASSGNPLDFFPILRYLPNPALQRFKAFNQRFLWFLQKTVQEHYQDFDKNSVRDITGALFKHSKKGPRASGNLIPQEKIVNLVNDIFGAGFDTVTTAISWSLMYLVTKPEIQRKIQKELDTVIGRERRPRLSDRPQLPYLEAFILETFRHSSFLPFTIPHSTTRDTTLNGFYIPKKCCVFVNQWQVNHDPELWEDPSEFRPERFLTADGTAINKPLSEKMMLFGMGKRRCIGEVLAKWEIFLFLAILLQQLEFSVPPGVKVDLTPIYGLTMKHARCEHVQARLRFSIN
% is set by controls: 0 for no effect and ±100 for the full control effect.

SMILES | activity, negative = inhibition | AC50
CCOc1c2ccc(C(=O)NCCCCc3ccccc3)cc2nn1C |  | 2.51 µM (active)
COC(=O)C/C=C\[C@@H](C)[C@@H](/C=N\O[C@@H](C)c1cn([C@H](CO)Cc2ccccc2)nn1)NS(=O)(=O)c1ccc(C)cc1 | -0.854% [at 11.4 µM] and -7.61% [at 11.4 µM] | 
Clc1ccc(-c2cc3ccccc3[nH]2)cc1 |  | 0.501 µM (active)
CCN(CC)N=Nc1[nH]nc2nc(C)cc(C)c12 |  | 2.51 µM (active)
Cc1n[nH]c(C)c1S(=O)(=O)N1CCOCC1 | 0.471% | 
CCOc1c(OC(C)=O)ccc(/C=C/c2ccc3cccc(OC(C)=O)c3n2)c1[N+](=O)[O-] |  | 4.47 µM (active)
CCCS(=O)(=O)N1CCCC(C(=O)NCCN(C)Cc2ccccc2)C1 (stereo not given) | -18.5% | 
CCOc1ccc(-c2nnn(CC(=O)Nc3cc(OC)ccc3OC)n2)cc1OCC | -12.8% | 
Nc1cc(=O)[nH]c(N)n1 | -20.6% | 
CC1Cc2ccccc2N1C(=O)c1cc2c(=O)n3ccccc3nc2n1C (stereo not given) |  | 3.16 µM (active)
O=c1nc2ccccc2c2n1CC(CN1CCN(c3cccc(Cl)c3)CC1)N2 (stereo not given) | -26.7% | 
COc1ccc(NC(=O)c2ccc(C(=O)c3cc(OC)ccc3OC)cc2)cc1 | -14.8% | 
CC1CCCC(NC(=O)CCn2c(=O)oc3ccccc32)C1C (stereo not given) | -15.5% | 
C[C@@]1(C(NC(=O)c2ccccc2)c2ccc(-c3ccccc3)cc2)C[C@H]1C1CCCCC1 (stereo not given in full) | 7.91% | 
COc1ccc(NC(=O)N2CC3(CCN(S(C)(=O)=O)CC3)C2)cc1 | -4.57% | 
CC(=O)NC1(c2cccc(F)c2)CCN(CC(=O)NC(C)C)CC1 | 21.3% | 
Cc1ccnn2cc3c(=O)n(C)c(=O)n(C)c3c12 |  | 12.6 µM (active)
CC(Sc1nc(-c2ccccc2)cc(C(F)(F)F)n1)C(=O)N1CCCCC1 (stereo not given) |  | 8.91 µM (active)
Cc1cc(NC(=O)CCCC(=O)OCC(F)(F)C(F)F)cc(C)c1C(=O)O | 11.5% | 
O=C(COc1ccccc1)Nc1ccc(-c2nnc(-c3ccco3)o2)cc1 | 7.06% | 
COCCn1c(=O)cnc2cnc(Oc3ccccc3)nc21 |  | 15.8 µM (active)
O=S1(=O)N[C@H]2CC[C@@H]3NS(=O)(=O)N[C@H]4CC[C@H](N1)N4S(=O)(=O)N23 | 2.05% [at 11.4 µM] | 
Cc1[nH]nc(-c2ccc(O)cc2O)c1-c1ccc(Cl)cc1 |  | 2.24 µM (active)
COc1ccc(-n2c(=O)c(CCc3ccccc3)nc3cnc(OC)nc32)cc1 |  | 15.8 µM (active)

SMILES | activity, negative = inhibition | AC50
CC(C)CN1CCCC2(CCN(C(=O)c3cccn3C)CC2)C1 | 12.9% | 
CCCCN(CC)Cc1ccc(CNC(=O)Nc2ccc(OC)cc2OC)o1 | -6.55% | 
CC1CC(C)CN(C(=O)CSc2nnc(CSc3ncccn3)n2C)C1 (stereo not given) | -0.204% | 
COC(=O)c1sccc1-c1ccc(C(=O)Nc2cccc(Cl)c2)o1 |  | 1.41 µM (active)
Nc1c(S(N)(=O)=O)cc(S(N)(=O)=O)cc1S(N)(=O)=O | -11.6% [at 11.4 µM] | 
O=C(Nc1ccc(F)cc1Cl)c1ccc2c(=O)n3c(nc2c1)CCCCC3 |  | 5.01 µM (active)
CC1CCN(c2cc(N3CCC(C)CC3)c([N+](=O)[O-])cc2/C=C(\C#N)c2nn(-c3ccccc3)c(N)c2C#N)CC1 | 3.3% | 
O=C(c1ccccc1Nc1ccc(SC(F)F)cc1)N1CCCCC1 |  | 14.1 µM (active)
Cc1cc(Cl)ccc1Oc1ncnc2oc(-c3ccccc3)cc12 |  | 3.16 µM (active)
O=C1c2ccccc2C(=O)N1CC(=O)N1c2ccccc2CCc2ccccc21 | -13.2% | 
Cc1ccc(C)c(/C(=N\N=C(N)N)C2CC2)c1 | 1.09% [at 2.29 µM] | 
COc1ccccc1CNC(=O)Cn1nnc(-c2ccncc2)n1 |  | 12.6 µM (active)
CC(=O)Nc1ccc(N2C(=O)CC(c3ccccc3)CC2=O)cc1 | -0.528% | 
CC(C)[C@H](NC(=O)OC(C)(C)C)[C@@H](O)CC(=O)OC(C)(C)C | -7.19% [at 11.4 µM] | 
O=C(N[C@@]1(C(=O)O)C[C@@H]1c1ccccc1)c1ccccc1 | 2.45% [at 11.4 µM] | 
CCOC(=O)C(C)n1cnc2c(oc3ccccc32)c1=O (stereo not given) |  | 5.62 µM (active)
O=C(c1cc(C(F)(F)F)cc(C(F)(F)F)c1)N1CCC2(CC1)CN(c1ccccn1)C2 | -5.11% | 
COC(=O)/C=C/CSC1=N/C(=C/c2ccc(-n3cncn3)cc2)C(=O)N1 |  | 1 µM (active)
CN(C)C(=O)c1ccc(-c2cncnc2NCc2cccs2)cc1 |  | 20 µM (active)
CN(C)c1ccc(-c2ccc3ncnc(NCc4ccccc4)c3c2)cc1 |  | 0.501 µM (active)
Cc1ccc(NC(=O)NNC(=O)C2CC(c3cccnc3)=NO2)cc1 (stereo not given) | -39.7% | 
CC1(C)O[C@H]2[C@@H](O1)[C@@H](On1nnc3ccc(Cl)cc31)O[C@@H]2[C@@H]1COC(C)(C)O1 | -10.9% [at 2.29 µM] | 
Cc1noc(C)c1-c1ccc2ncnc(NCc3cccnc3)c2c1 |  | 0.316 µM (active)
NC(=O)CCCC1=NS(=O)(=O)c2ccccc2N1 | 8.32% | 

SMILES | activity, negative = inhibition | AC50
CN(C)CCCNC(=O)CCc1nc2ccccc2c(=O)[nH]1 | -6.97% | 
CC(C)NC(=O)N1CCCC2(CCN(C(=O)c3cccc(F)c3)CC2)C1 | 19% | 
CC(C)CCOc1ccc(NC(=O)C2OC3OC(C)(C)OC3C3OC(C)(C)OC23)cc1 (stereo not given) | 2.91% | 
O=S(=O)(O)CCCc1cccc2ccccc12 | -16.7% [at 2.29 µM] | 
COc1ccc(-n2c(=O)c(-c3ccccc3)nc3cnc(N4CCNCC4)nc32)cc1 |  | 15.8 µM (active)
Cn1c(SC2CCCCC2=O)nnc1-c1ccncc1 (stereo not given) | -1.42% | 
CCOc1ccc(-n2c(SCC(=O)Nc3ccc(OC)cc3)nc3c(c2=O)SCC3)cc1 | -13.7% | 
O=C(c1ccco1)N1CCC2(CCCN(Cc3ccccc3)C2)CC1 | -4.78% | 
Cc1n[nH]c(C)c1S(=O)(=O)N1CCC(C(=O)O)CC1 | 1.2% | 
CCCCCSc1nncc(=O)[nH]1 | -14.7% | 
Cc1ccc2cn[nH]c2c1NC(=S)NC(=O)c1ccccc1 |  | 10 µM (active)
Brc1ccc2cccnc2c1 |  | 2.51 µM (active)
Cc1nc2cncnc2n(Cc2ccc(F)cc2)c1=O |  | 10 µM (active)
Cc1cc(C)cc(OCC(=O)NNC(=O)c2cc(C)[nH]n2)c1 | -6.86% | 
O=c1c2ccccc2nc(-c2ccc(Br)cc2)n1Cc1ccccc1 |  | 10 µM (active)
COc1ccc(OC)c(NC(=O)C(CC(=O)O)NCc2ccco2)c1 (stereo not given) | -20.7% | 
CCOC(=O)N1CCN(CC(=O)c2ccc3c(c2)CCN3)CC1 | -27.8% | 
CN1CCN(c2ncc3nc(-c4ccc(Cl)cc4)c(=O)n(C4CC4)c3n2)CC1 |  | 15.8 µM (active)
CC#CCCCC(=O)Nc1cc(OC)nc(OC)n1 |  | 0.355 µM (active)
CCOCCCN1C(=O)CN(C2CCCCC2)C(=O)C1c1ccc(OCC)c(OC)c1 (stereo not given) | 1.09% | 
COc1ccc(S(=O)(=O)N(CC(=O)N2CCCC2)Cc2ccccc2)cc1 | 2.54% | 
CCn1c2ccccc2c2cc(/C=N/n3cn[nH]c3=S)ccc21 |  | 2.82 µM (active)
Cc1cccc(C)c1NC(=O)N1CCC(N2CCCCC2)CC1 | -15.1% | 
Cn1c(=O)c2c(nc(N/N=C\c3ccccc3C(=O)O)n2C)n(C)c1=O | 5.78% [at 11.4 µM] | 

SMILES | activity, negative = inhibition | AC50
O=C1[C@@H]2C=CC=CC2=NC(=S)N1CCN1CCC(=C(c2ccc(F)cc2)c2ccc(F)cc2)CC1 | -5.13% | 
CC(C)/C(=N/[N+](C)(C)C)c1ccccc1 | -16.2% [at 2.29 µM] | 
CC(=O)NS(=O)(=O)c1ccc(NC(=O)NC2CCCCC2)cc1 | -8.66% | 
CCCOc1ccc(CSC(CC(=O)O)C(=O)O)cc1 (stereo not given) | 12.7% | 
CC(C)NC(=O)N1CC2(CCN(C(=O)c3ccco3)CC2)C1 | -10.4% | 
O=c1c(-c2ccc(F)cc2)nc2cncnc2n1C1CC1 |  | 0.158 µM (active)
Cc1sc(NC(=O)C2CCCCC2)c(C#N)c1-c1ccccc1 |  | 5.01 µM (active)
O=C(Cn1ccnc1[N+](=O)[O-])NCCO | -3.66% [at 25.6 µM] | 
Nc1ncnc2c1cnn2-c1ccccc1 |  | 6.31 µM (active)
O=C(OCc1ccccn1)c1ccc(COc2ccccc2Cl)o1 |  | 7.08 µM (active)
COc1ccc(C[N+](C)(C)N)cc1OC | -11.5% [at 11.4 µM] | 
CC(C)c1ccc(/C(C(=O)O)=C(\O)C(=O)O)cc1 | -18.6% [at 11.4 µM] | 
CCCC/C=C/C(NC(=O)c1ccco1)c1ccccc1 (stereo not given) |  | 5.01 µM (active)
CCCCCOC(=O)c1c(N)n(CCOC)c2nc3ccccc3nc12 |  | 1 µM (active)
O=C(Cc1ccccc1)Nc1nc2ccc(Cl)cc2c2nc(-c3ccco3)nn12 |  | 0.2 µM (active)
Cc1cc(C)cc(N2C(=O)CC(Sc3nnnn3-c3ccccc3)C2=O)c1 (stereo not given) | -14.5% | 
CCOC(=O)C1CCCN(c2ncnc3c2cnn3-c2cccc(C)c2)C1 (stereo not given) |  | 14.1 µM (active)
CS(=O)(=O)N1CCN(c2ccc(C(=O)NC3C4CC5CC(C4)CC3C5)cc2[N+](=O)[O-])CC1 (stereo not given) | 16.8% | 
CS(=O)(=O)N1CCC[C@@]2(CCN(c3ncccn3)C2)C1 | -2.13% | 
COC(=O)c1ccccc1NC(=O)CSc1nnc(C(CO)NC(=O)c2ccccc2Cl)n1C (stereo not given) | 9.84% | 
CN(C)CCNC(=S)Nc1cccc(Cl)c1 | -24.8% | 
CC(C)=CCC/C(C)=C/CO/N=C1/C[C@@H](O)[C@@H](O)[C@@H]2[C@@H]3C(=O)N(C(C)(C)C)C(=O)[C@H]3CC[C@@H]12 | -0.662% [at 11.4 µM] | 
CCOc1cc(CNCCO)cc(Br)c1OCc1ccccc1Cl |  | 0.158 µM (active)
